Screening data deposited in PubChem by National Center for Advancing Translational Sciences (NCATS).
SW480 rerep: DNA re-replication induction in SW480 cells | SW480 DNA re-replication, Hoechst DNA content imaging, 48 h | Potency, µM (highest dose often 46.1 µM), for the others: at the top dose re-replication activation, most hits filed as activators | 340,000 tested, 1.8% active; also: potency is read from the fitted curve at half-maximal effect; % of control where 0% means no effect; nearly all actives have a fitted effect of over 55% in size
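Cells (250 per well) received 23 nL compound or DMSO by pin tool and were kept 48 hr at 37 C, 5% CO2. Nuclei were then stained with Hoechst for 40 min and scanned for DNA content.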
KCNH2 WT inh: KCNH2 (human, wildtype) channel inhibition; Q12809; 340,000 tested, 0.37% active; activity change, % at 1.84 µM; U2OS, BacMam KCNH2, thallium flux FluxOr; active compounds read low; AID 720551;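 active = maximum activity change below -70%; inconclusive = maximum activity change between -70% and -50%; inactive = maximum activity change above -50%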; also: % is scaled to controls: 0 for no effect and ±100 for the full control effect
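U2OS cells transduced with wild-type KCNH2 virus are loaded with FluxOr dye for 45 min, and thallium flux is measured in kinetic reads before and after stimulation buffer. Rate constants are normalized to DMSO controls.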
MCF10A rereplic: inducers of DNA re-replication in MCF 10A breast cells. MCF 10A DNA re-replication, Hoechst nuclear intensity, 48 h. Potency, µM (series often up to 46.1 µM), for the others: top-dose activity, positive = re-replication, actives largely listed as activators. 350,000 tested, 2.9% active. AID 624296; also: potency is read from the fitted curve at half-maximal effect; % of control where 0% means no effect; nearly all actives have a fitted effect of over 50% in size
KCNH2 3.1 inh: blocks the human KCNH2 3.1 channel isoform. U2OS KCNH2 3.1, thallium flux FluxOr; active compounds read low. activity change, % (tested at about 1.8 µM). 340,000 tested, 0.95% active;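 active = maximum activity change below -70%; inconclusive = maximum activity change from -70% to -50%; inactive = maximum activity change above -50%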;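 also: thallium influx rate constant from kinetic fluorescence after stimulation buffer; % is scaled to controls: 0 for no effect and ±100 for the full control effect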
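We transduce U2OS cells with the mutant 3.1 virus, culture them overnight, load FluxOr with Red40 quencher for 45 min, then add stimulation buffer and read kinetically for 2 min to derive a normalized rate constant.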
KB-3-1 tox: KB-3-1 parental cell cytotoxicity; Potency, µM (series often up to 46.1 µM), usual class: cytotoxic; 400,000 tested, 1.4% active; KB-3-1 viability, CellTiter-Glo ATP luminescence, 72 h; AID 1347075; also: potency is read from the fitted curve at half-maximal effect; % is scaled to controls: 0 for no effect and ±100 for the full control effect; nearly all actives have a fitted effect of over 60% in size
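Multi-concentration cytotoxicity screen in KB-3-1 cells grown in DMEM lacking phenol red with 10% FBS. After 72 h at 37 °C with compound, ATP-dependent luminescence was recorded.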
KB-V1 MDR tox: KB-V1 MDR subline cytotoxicity. KB-V1 MDR cells viability, CellTiter-Glo, 72 h. Potency, µM (doses to about 46.1 µM), actives largely listed as cytotoxic. 400,000 tested, 3.4% active. AID 1347076; also: potency is read from the fitted curve at half-maximal effect; % is scaled to controls: 0 for no effect and ±100 for the full control effect; nearly all actives have a fitted effect of over 60% in size
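qHTS viability screen in drug-selected KB-V1 MDR cells: 72 h compound treatment at 37 degrees C, ATP luminescence end point.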
* hit, by the source's call; i = inactive; ? = inconclusive; · = no result given; [ ] = another dose, or the depositor's remark. An excerpt weighted towards active compounds, which were near 7.6% of everything screened. Unless noted, calls follow the shape of the dose curve; as a rule, active = well fitted curve in the direction sought with a large enough effect; inconclusive = small, poorly fitted or top-dose-only effect, or another doubt; inactive = no such curve, though single readings can be large; an effect the other way counts as inactive or inconclusive.

SMILES	SW480 rerep	KCNH2 WT inh	MCF10A rereplic	KCNH2 3.1 inh	KB-3-1 tox	KB-V1 MDR tox
CCN1C(=N)N(c2ccccc2)C(=O)C(CC)(CC)C1=O	2%	5	1%	41	i	i
O=C1NC(c2ccc3ccccc3c2)Nc2ccccc21 (stereo not drawn)	·	24	·	18	?	16µM*
CCn1c(=O)cc(OCC(=O)NCc2ccc(C)o2)c2ccccc21	1%	-7	?	0	i	18µM*
CN(/N=C/c1ccc(N(C)C)cc1)C1=NS(=O)(=O)c2ccccc21	7.3µM*	13	8.2µM*	-15	?	i
Cc1ccccc1CN1[C@@H](Cc2ccccc2)COCCS1(=O)=O	-5%	·	?	·	i	i
Cc1cc(OCC(=O)NNC(=O)c2cccs2)ccc1Br	-27%	-4	-6%	9	i	i
CN1C[C@@H]2C(c3ccc(Cl)nc3)C3(c4ccc(C#N)cc4)CC2(C3)[C@H]1c1ccccc1 (stereo partly drawn)	-3%	8	-3%	-77*	i	i
O=C(Nc1nc2cc3c(cc2s1)OCO3)C1CC1	?	-7	9%	0	i	i
CN(C)/C=C/C(=O)c1ccc(N2CCN(c3ncc(C(F)(F)F)cc3Cl)CC2)cc1	12%	-8	?	-4	?	?
CCOc1cc(/C=C2\CCn3c2nc2cc(Cl)ccc2c3=O)ccc1O	10µM*	-9	13µM*	-8	i	i
CC1=CC2=C(C=O)C(=O)C(C)(O)C(O)C2=CO1 (stereo not drawn)	·	3	·	0	i	i
CCSc1nccc(-c2nn(-c3ccc(C)cc3)ccc2=O)n1	7.3µM*	-2	5.2µM*	-5	2.1µM*	2.6µM*
O=C(/C=C/c1ccccc1)Nc1cccnc1Oc1ccccc1F	?	1	5%	-10	?	i
CN1/C(=C\C(=S)NC(=O)c2cccc(Br)c2)C(C)(C)c2ccccc21	?	1	?	-1	?	8.2µM*
Cc1c(C(=O)NCc2cccc(C(F)(F)F)c2)sc(=O)n1Cc1ccc(F)cc1	·	·	·	·	i	?
COc1ccc(/C=N\NC(=O)c2cc3c(ccc4ccccc43)o2)cc1O	?	17	12µM*	1	?	i
Cc1ccc2nc(-c3ccc(NS(=O)(=O)c4ccc(F)cc4)cc3)sc2c1	?	-6	15µM*	-13	i	i
O=C(N/N=C/c1ccco1)C1CC1(c1ccccc1)c1ccccc1 (stereo not drawn)	-12%	-22	2%	-2	i	21µM*
CCc1cc(-c2nnn(CCC3COCCO3)c2CC)cc(CC)c1-c1cn(CCc2c[nH]c3ccccc23)nn1 (stereo not drawn)	·	12	·	8	i	?
COc1ccccc1CCN1CCCC(CN(C)Cc2ccc(OCCO)cc2)C1 (stereo not drawn)	?	38	21µM*	-18	i	i
COc1ccccc1CN(CC(=O)NCc1ccc(F)cc1)C(=O)c1csnn1	-6%	-1	2%	-82*	i	i
CCC(C(=O)NC1CCCC1)N(Cc1ccco1)C(=O)Cn1nnc(-c2ccc(C)cc2)n1 (stereo not drawn)	-2%	-14	2%	-11	i	i
O=C(NCc1cccnc1)C1CC(c2ccc(Cl)c(Cl)c2)=NO1 (stereo not drawn)	14%	3	9.2µM*	11	?	?
COc1cccc(OC(=O)CSc2nnc(-c3ccccc3OC)o2)c1	·	·	·	·	i	i
CN(C)C(CNS(=O)(=O)c1ccc(Cl)cc1F)c1ccco1 (stereo not drawn)	-1%	7	3%	-2	i	18µM*
SMILES	SW480 rerep	KCNH2 WT inh	MCF10A rereplic	KCNH2 3.1 inh	KB-3-1 tox	KB-V1 MDR tox
COc1ccc(C(OCC(O)CN(C)C2CCCCC2)c2ccc(OC)cc2)cc1 (stereo not drawn)	15%	0	9%	-44	i	?
CC(=O)Nc1ccc(N=Cc2c(O)c(C(=O)Nc3ccccc3)cc3ccccc23)cc1	-5%	-21	3.7µM*	-17	i	?
COc1ccccc1CCC(=O)Nc1ccc2c(c1)CN(Cc1ccc(CO)o1)CC2	?	-6	32%	·	i	?
CC1CCCCC1NC(=O)/C(C#N)=C/c1ccccc1F (stereo not drawn)	?	4	15µM*	·	i	i
C=C1C=C(C(F)F)n2ncc(C(=O)Nc3ccc(Br)cc3C(F)(F)F)c2N1	·	·	·	·	i	i
CCCOc1ccccc1C1CC(=O)NC2=C1C(=O)CCC2 (stereo not drawn)	12µM*	-13	10µM*	13	4.6µM*	?
COc1cccc(-c2cnc3c(NC=O)cc(-c4cc(C)c(O)c(C)c4)cn23)c1	·	·	·	·	6.5µM*	?
CCCOc1ccc(C2=NNC(=O)CC2)cc1	-90%	·	12%	-13	i	0.21µM*
CCOC(=O)c1c(C)oc2ccc(O)c(CN(C)C)c12	-2%	7	3%	·	i	i
CC(C)(C)C(=O)Cn1c(=N)n(Cc2ccccc2Cl)c2ccccc21	?	-11	14%	-5	?	i
CC(C)(C)C(=O)Nc1ccc(-c2nc3ccccc3s2)cc1	·	·	·	·	i	i
Cn1c(=O)[nH]c(=O)c2c1nc(N1CCNCC1)n2Cc1ccccc1	?	3	0%	-3	i	i
Clc1cccc(-c2cc3nc4c(c(N5CCOCC5)n3n2)CCCC4)c1	-4%	5	0%	-20	i	i
CC(NS(=O)(=O)c1ccc(NC(=O)N2CCCCC2)cc1)c1ccccc1 (stereo not drawn)	-3%	-3	0%	4	i	i
CCOC(=O)c1[nH]c(C)c(C(=O)Nc2cccc(Cl)c2C)c1C	12µM*	-8	8.2µM*	1	5.8µM*	6.5µM*
O=C(O)COc1ccccc1/C=N/NC(=O)c1cc(-c2ccccc2)nc2ccccc12	-44%	7	-4%	-31	i	i
Cc1cccc(N2C(=O)CS(=O)(=O)C23C(=O)N(Cc2c(F)cccc2Cl)c2ccccc23)c1 (stereo not drawn)	·	·	·	·	i	5.8µM*
CN(C(=O)COC(=O)c1cc[n+]([O-])cc1)c1ccccc1	-6%	-18	1%	-3	i	i
CCCC(=O)Nc1ccc(C2C(=O)c3ccccc3C2=O)cc1	0%	-15	2%	-6	?	?
